Values without a mark were called inactive. Active and inactive are the calls of the source. Cut-off read from the data, not from the text of the source, unless noted: active = inhibition above about 30%; inactive = the rest.
target: Nuclear receptor coactivator 3 (Homo sapiens) (UniProt Q9Y6Q9); test: SRC3 coactivator transcriptional activity inhibitors, confirmation, cell-based, luminescence, quadruplicate (AID 588792;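 active = mean inhibition over 43.08%, the solvent-only control mean plus 3 SD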;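 note: 0% = DMSO treated cells and 100% = gossypol at 36 µM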); conditions: HEK293 GAL4-SRC3 luciferase reporter, at 3.6 µM, hits give high values
Sequence (Q9Y6Q9 whole entry, looked up, the tested form may be a part): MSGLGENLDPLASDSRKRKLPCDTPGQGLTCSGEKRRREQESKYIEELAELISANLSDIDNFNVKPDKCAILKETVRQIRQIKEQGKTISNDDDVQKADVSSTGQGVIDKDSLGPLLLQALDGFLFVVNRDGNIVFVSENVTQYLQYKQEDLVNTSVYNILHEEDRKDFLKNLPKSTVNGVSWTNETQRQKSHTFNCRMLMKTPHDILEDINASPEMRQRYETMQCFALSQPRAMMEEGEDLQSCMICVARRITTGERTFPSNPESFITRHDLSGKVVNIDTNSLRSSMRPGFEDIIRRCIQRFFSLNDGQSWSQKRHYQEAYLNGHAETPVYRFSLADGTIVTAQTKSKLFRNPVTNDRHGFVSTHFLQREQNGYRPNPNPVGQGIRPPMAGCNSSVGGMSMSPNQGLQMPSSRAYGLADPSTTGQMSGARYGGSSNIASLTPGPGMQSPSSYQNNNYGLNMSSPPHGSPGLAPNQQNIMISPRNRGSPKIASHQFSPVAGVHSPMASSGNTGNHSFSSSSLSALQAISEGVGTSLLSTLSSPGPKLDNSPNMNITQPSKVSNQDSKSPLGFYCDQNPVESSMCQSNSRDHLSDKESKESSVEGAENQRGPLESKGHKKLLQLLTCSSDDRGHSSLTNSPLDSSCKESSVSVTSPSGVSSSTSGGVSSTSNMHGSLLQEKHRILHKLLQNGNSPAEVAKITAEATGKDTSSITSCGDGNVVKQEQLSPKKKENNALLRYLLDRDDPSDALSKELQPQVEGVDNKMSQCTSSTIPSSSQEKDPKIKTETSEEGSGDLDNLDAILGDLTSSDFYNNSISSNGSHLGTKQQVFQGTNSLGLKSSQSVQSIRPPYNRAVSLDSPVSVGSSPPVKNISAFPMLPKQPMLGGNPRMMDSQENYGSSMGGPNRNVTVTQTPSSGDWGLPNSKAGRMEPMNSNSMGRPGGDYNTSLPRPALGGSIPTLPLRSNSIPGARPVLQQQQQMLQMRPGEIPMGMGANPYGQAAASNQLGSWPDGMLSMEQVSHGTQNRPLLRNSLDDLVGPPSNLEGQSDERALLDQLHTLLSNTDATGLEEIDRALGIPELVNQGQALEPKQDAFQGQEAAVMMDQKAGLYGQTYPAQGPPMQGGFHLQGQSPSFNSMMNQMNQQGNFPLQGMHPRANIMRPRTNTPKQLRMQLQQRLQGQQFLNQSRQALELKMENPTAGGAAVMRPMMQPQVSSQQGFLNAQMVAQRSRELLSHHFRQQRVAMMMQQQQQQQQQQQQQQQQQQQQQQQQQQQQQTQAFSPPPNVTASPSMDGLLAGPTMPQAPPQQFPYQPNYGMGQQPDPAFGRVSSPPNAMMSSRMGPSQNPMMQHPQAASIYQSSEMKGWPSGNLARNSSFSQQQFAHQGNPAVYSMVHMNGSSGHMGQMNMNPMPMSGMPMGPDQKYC

| Compound | inhibition |
| --- | --- |
| COc1cccc(/C=C/C(=O)OCC(=O)N2CCCC2)c1OC | -12.6% |
| CC(C)(C)c1cc(C(=O)N/N=C/c2ccccc2O)n(-c2ccccc2)n1 | 35.7% |
| CC(C)(C)OC(=O)NCc1ccc(CNC(=O)c2[nH]cnc2C(=O)NC2CCN(C(=O)OC(C)(C)C)CC2)cc1 | 4.73% |
| c1ccc2c(c1)Nc1ccncc1S2 | 31.2% |
| O=C(CCSc1ccc(Cl)cc1)N1CCN(c2ccc(O)cc2)CC1 | 3.85% |
| COc1ccc(CCN2C(=O)C(Oc3ccccc3C)C2c2ccc3c(c2)OCO3)cc1 (stereo not given) | 2.45% |
| Cn1c(N)c(C(=O)COC(=O)C2CC(=O)N(Cc3ccccc3)C2)c(=O)n(C)c1=O (stereo not given) | -0.18% |
| COc1ccc(C(=O)C2CCCN(Cc3cccn3-c3ccccn3)C2)c(C)c1 (stereo not given) | 26.1% |
| OCC(O)C(O)C(O)C(O)C1NCCS1 (stereo not given) | -6.42% |
| Brc1ccc2ncc3ccccc3c2c1 | 40.2% |
| CC(C)Nc1nc(Cl)nc(NNC(=O)C(C)Oc2ccccc2)n1 (stereo not given) | -3.52% |
| CCOc1cccc(/C=N/NC(=O)c2cc(-c3cccn3C)n[nH]2)c1O | 26% |
| Nc1[nH]nc2nc(-c3ccccc3)[nH]c(=O)c12 | -11.1% |
| COc1ccc(CCNC(=O)C(C)n2nc(C)c3c(C)n(-c4ccc(C)cc4)nc3c2=O)c(OC)c1 (stereo not given) | 7.11% |
| COc1ccc(C(=O)Nc2c(-c3cccs3)c(=O)c3ccccc3n2C)cc1 | -10.2% |
| O=C(COc1ccc(Cl)cc1)Nc1ccc(C(=O)NCc2cccnc2)cc1 | 55.6% (active) |
| CCCCn1c(/N=C/c2ccc(N(C)C)cc2)nc2ccccc21 | -1.05% |
| C/C(=N\NC(N)=S)C1C2C3CC4C5CC(C42)C1C53 (stereo not given) | 28.5% |
| Cn1nc(CC(=O)Nc2ccc3c(c2)OCCO3)c2ccccc2c1=O | 9.58% |
| CCCCCCCOC(=O)C[N+](C)(C)CCOC1CC2CCC1(C)C2(C)C (stereo not given) | -17.6% |

| Compound | inhibition |
| --- | --- |
| C/C(=N\NC(=O)COc1ccccc1-c1ccccc1)c1ccc(O)cc1O | 8.45% |
| O=C(NN=Cc1cccc(O)c1O)c1ccccc1 | 23.7% |
| CCCC(=O)NC(c1ccc(OC)cc1)c1ccc2cccnc2c1O (stereo not given) | 57.7% (active) |
| COc1cc2c(C#N)c(N3CCOCC3)nc(N)c2c(N)n1 | -5.11% |
| CCCCC(=O)NC(=S)Nc1cccc(Cl)c1N1CCCCC1 | 1.21% |
| CCOC(=O)c1ccc2nc(Nc3nc4ccc(F)cc4s3)sc2c1 | 15.2% |
| CCOc1ccc(S(=O)(=O)N2CCN(C(=O)COc3ccc(Br)cc3)CC2)cc1 | 14.4% |
| COc1cc(C(F)(F)F)c(C(=O)N(C)Cc2cc(Cl)cc(Cl)c2)cn1 | -10.3% |
| O=C(NCc1cccs1)C1CCCN(C(=O)Nc2ccccc2)C1 (stereo not given) | 17.7% |
| CCc1cccc(CC)c1NC(=O)CSc1nc2ccc(N3C(=O)C4C(C3=O)[C@H]3C=C[C@@H]4C3)cc2s1 (stereo not given in full) | 1.87% |
| O=C(N/N=C\c1c(O)ccc2ccccc12)c1ccc(Cn2cccn2)o1 | 49.1% (active) |
| CCOc1ccc(/C=N/OCC(=O)NCc2ccc3c(c2)OCO3)cc1OC | -12.6% |
| O=c1cc(CNc2cc(C(F)(F)F)cc(C(F)(F)F)c2)nc2sccn12 | 4.27% |
| COC(=O)c1sc(NC(=O)c2cc(-c3ccccc3)nc3ccccc23)c(C#N)c1C | 5.32% |
| Cc1ccc(-c2csc(NC(=O)c3cccc(C)c3)c2C(=O)O)cc1 | -6.27% |
| CN(C)S(=O)(=O)c1cccc(-c2nn(-c3ccccc3)cc2/C=C(\C#N)c2nc3ccccc3[nH]2)c1 | 1.73% |
| COc1ccc2c(O)c(-c3c(C)cc(C)cc3C)c(=O)[nH]c2c1 | -14.3% |
| Cc1ccc2c(c1)c(C)cc[n+]2Cc1ccccc1 | 10.7% |
| CCOC(=O)c1c(C)sc2c1N(C(=O)CCl)c1cc(Cl)ccc1S2 | -14.3% |
| O=c1[nH]c(=O)n([C@H]2C[C@H](O)[C@@H](CO)O2)cc1Br | 14.7% |

system: transactivating tegument protein VP16 (Human herpesvirus 1), Gal4-VP16 luciferase reporter; test: VP16 transactivation inhibitors, counter-screen for SRC3 inhibitor project, cell-based, luminescence, high throughput (AID 588794); conditions: mammalian cells, VP16-driven luciferase reporter luminescence; at 3.6 µM; hits give high values

| Compound | inhibition |
| --- | --- |
| COc1cccc(/C=C/C(=O)OCC(=O)N2CCCC2)c1OC | -16% |
| CC(C)(C)c1cc(C(=O)N/N=C/c2ccccc2O)n(-c2ccccc2)n1 | 40.6% (active) |
| CC(C)(C)OC(=O)NCc1ccc(CNC(=O)c2[nH]cnc2C(=O)NC2CCN(C(=O)OC(C)(C)C)CC2)cc1 | -0.72% |
| c1ccc2c(c1)Nc1ccncc1S2 | 16.4% |
| O=C(CCSc1ccc(Cl)cc1)N1CCN(c2ccc(O)cc2)CC1 | 28% |
| COc1ccc(CCN2C(=O)C(Oc3ccccc3C)C2c2ccc3c(c2)OCO3)cc1 (stereo not given) | 8.58% |
| Cn1c(N)c(C(=O)COC(=O)C2CC(=O)N(Cc3ccccc3)C2)c(=O)n(C)c1=O (stereo not given) | -2.93% |
| COc1ccc(C(=O)C2CCCN(Cc3cccn3-c3ccccn3)C2)c(C)c1 (stereo not given) | 9.76% |
| OCC(O)C(O)C(O)C(O)C1NCCS1 (stereo not given) | -4.51% |
| Brc1ccc2ncc3ccccc3c2c1 | 19.1% |
| CC(C)Nc1nc(Cl)nc(NNC(=O)C(C)Oc2ccccc2)n1 (stereo not given) | 4.03% |
| CCOc1cccc(/C=N/NC(=O)c2cc(-c3cccn3C)n[nH]2)c1O | 40% (active) |
| Nc1[nH]nc2nc(-c3ccccc3)[nH]c(=O)c12 | -4.28% |
| COc1ccc(CCNC(=O)C(C)n2nc(C)c3c(C)n(-c4ccc(C)cc4)nc3c2=O)c(OC)c1 (stereo not given) | 30.4% (active) |
| COc1ccc(C(=O)Nc2c(-c3cccs3)c(=O)c3ccccc3n2C)cc1 | 7.07% |
| O=C(COc1ccc(Cl)cc1)Nc1ccc(C(=O)NCc2cccnc2)cc1 | -24.6% |
| CCCCn1c(/N=C/c2ccc(N(C)C)cc2)nc2ccccc21 | -4% |
| C/C(=N\NC(N)=S)C1C2C3CC4C5CC(C42)C1C53 (stereo not given) | 30% (active) |
| Cn1nc(CC(=O)Nc2ccc3c(c2)OCCO3)c2ccccc2c1=O | 34% (active) |
| CCCCCCCOC(=O)C[N+](C)(C)CCOC1CC2CCC1(C)C2(C)C (stereo not given) | 9.62% |

| Compound | inhibition |
| --- | --- |
| C/C(=N\NC(=O)COc1ccccc1-c1ccccc1)c1ccc(O)cc1O | 10.5% |
| O=C(NN=Cc1cccc(O)c1O)c1ccccc1 | 21.5% |
| CCCC(=O)NC(c1ccc(OC)cc1)c1ccc2cccnc2c1O (stereo not given) | 63.7% (active) |
| COc1cc2c(C#N)c(N3CCOCC3)nc(N)c2c(N)n1 | 0.07% |
| CCCCC(=O)NC(=S)Nc1cccc(Cl)c1N1CCCCC1 | -6.23% |
| CCOC(=O)c1ccc2nc(Nc3nc4ccc(F)cc4s3)sc2c1 | 3.4% |
| CCOc1ccc(S(=O)(=O)N2CCN(C(=O)COc3ccc(Br)cc3)CC2)cc1 | 14.7% |
| COc1cc(C(F)(F)F)c(C(=O)N(C)Cc2cc(Cl)cc(Cl)c2)cn1 | -2.09% |
| O=C(NCc1cccs1)C1CCCN(C(=O)Nc2ccccc2)C1 (stereo not given) | 31.9% (active) |
| CCc1cccc(CC)c1NC(=O)CSc1nc2ccc(N3C(=O)C4C(C3=O)[C@H]3C=C[C@@H]4C3)cc2s1 (stereo not given in full) | 10.2% |
| O=C(N/N=C\c1c(O)ccc2ccccc12)c1ccc(Cn2cccn2)o1 | 39.5% (active) |
| CCOc1ccc(/C=N/OCC(=O)NCc2ccc3c(c2)OCO3)cc1OC | -5.41% |
| O=c1cc(CNc2cc(C(F)(F)F)cc(C(F)(F)F)c2)nc2sccn12 | 3.94% |
| COC(=O)c1sc(NC(=O)c2cc(-c3ccccc3)nc3ccccc23)c(C#N)c1C | 38.6% (active) |
| Cc1ccc(-c2csc(NC(=O)c3cccc(C)c3)c2C(=O)O)cc1 | 0.42% |
| CN(C)S(=O)(=O)c1cccc(-c2nn(-c3ccccc3)cc2/C=C(\C#N)c2nc3ccccc3[nH]2)c1 | -4.19% |
| COc1ccc2c(O)c(-c3c(C)cc(C)cc3C)c(=O)[nH]c2c1 | -6.8% |
| Cc1ccc2c(c1)c(C)cc[n+]2Cc1ccccc1 | 4.92% |
| CCOC(=O)c1c(C)sc2c1N(C(=O)CCl)c1cc(Cl)ccc1S2 | 1.53% |
| O=c1[nH]c(=O)n([C@H]2C[C@H](O)[C@@H](CO)O2)cc1Br | 16.2% |
